A350 fluor = A350 region autofluorescence; hit rate 11% among 59,000; Compound autofluorescence, 340/450 nm, Alexa 350 dye-equivalents; stronger effect = higher value; max dye-equivalent concentration, M; AID 590; in the data active = max dye-equivalent concentration above about 10 nM; inconclusive = mostly about 1.1 nM to 9.6 nM
4MU fluor = compounds fluorescent in 4-MU spectral region; compound autofluorescence, 340/450 nm, 4-MU equivalents; stronger effect = higher value; max dye-equivalent concentration, M; hit rate 11% among 59,000; in the data active = max dye-equivalent concentration above about 10 nM; inconclusive = mostly about 1.1 nM to 9.6 nM
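Compounds in 100 mM Tris, pH 8.0, sat 15 min at room temperature before fluorescence was read at 340 nm excitation/450 nm emission; a per-plate six-point 4-MU standard curve converted signals to dye-equivalent concentration at each compound concentration.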
GBA activity = modulators of human glucocerebrosidase; P04062; purified enzyme, resorufin glucoside fluorescence (screen aimed at inhibitors), 20 min; Potency, µM; hit rate 1.1% among 48,000; in the data active = potency below about 15 µM; inconclusive = mostly about 16 µM to 33 µM;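 note: potency is the fitted concentration of half-maximal effect; the screen sought inhibitors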
Target sequence (P04062 whole entry, looked up): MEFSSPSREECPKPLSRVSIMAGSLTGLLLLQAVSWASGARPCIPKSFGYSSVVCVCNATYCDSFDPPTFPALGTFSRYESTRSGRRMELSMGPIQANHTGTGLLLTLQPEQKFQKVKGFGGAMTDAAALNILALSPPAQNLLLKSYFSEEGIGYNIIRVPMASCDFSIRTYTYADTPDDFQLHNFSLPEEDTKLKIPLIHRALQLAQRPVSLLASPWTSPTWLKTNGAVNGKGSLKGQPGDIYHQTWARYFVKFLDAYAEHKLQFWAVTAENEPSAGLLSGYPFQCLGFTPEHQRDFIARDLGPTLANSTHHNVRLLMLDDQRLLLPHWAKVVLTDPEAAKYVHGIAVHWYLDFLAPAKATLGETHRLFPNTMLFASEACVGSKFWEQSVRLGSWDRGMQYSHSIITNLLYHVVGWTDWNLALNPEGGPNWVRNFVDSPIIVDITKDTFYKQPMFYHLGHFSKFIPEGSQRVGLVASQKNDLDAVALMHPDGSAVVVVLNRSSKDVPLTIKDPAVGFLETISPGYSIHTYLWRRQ
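Compounds titrated against 0.2 nM normal enzyme, 30 uM resorufin beta-D-glucopyranoside substrate, citrate/phosphate buffer with taurocholate and tween-20, pH 5.9. Reaction ran 20 min at room temperature; fluorescence (Ex 548/Em 600) gave AC50.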
HADH2 inh = blocks human hydroxyacyl-CoA dehydrogenase type II; recombinant HADH2, NADH fluorescence, beta-hydroxybutyryl-CoA; Q99714; hit rate 3.4% among 73,000; Potency, µM (doses to about 57.1 µM), without a hit: at the highest dose activity change, negative = inhibition, usual class: inhibitors; note: potency is the fitted concentration of half-maximal effect; % is set by controls: 0 for no effect and ±100 for the full control effect; nearly all actives have a fitted effect of over 60% in size
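His-tagged recombinant enzyme from E. coli, 20 nM, preincubated 15 min RT with compound; reaction started with 1 mM NAD+ and 90 uM beta-hydroxybutyryl-CoA in 100 mM Tris-HCl pH 9.0. NADH fluorescence (ex 360/em 450) read over 4 min; last-minus-first difference.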
AID923 = qHTS Assay for Allosteric/Competitive Inhibitors of Caspase-1: Spectroscopic Profiling in AFC Spectral Region. compound fluorescence, AFC spectral region (405/520 nm). Potency, µM (doses to about 57.5 µM), for the others: at the top dose fluorescence increase, hits mostly activators. hit rate 1.1% among 75,000; note: potency is the fitted concentration of half-maximal effect; 0% is about no effect
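Baseline compound fluorescence (AFC region, 405 nm ex/520 nm em) taken from the intercept of kinetic reads with 50 nM caspase-1 and 5 uM Ac-WEHD-AFC; normalized to an on-plate AFC standard curve; compounds titrated up to 57 uM.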
HSD17B inhib = blocks hydroxysteroid 17-beta dehydrogenase activity. AID 893. recombinant HSD17B10, NADH fluorescence kinetic. Potency, µM (highest dose often 57.1 µM), for the others: at the highest dose activity change, negative = inhibition, usual class: inhibitors. hit rate 7.6% among 75,000;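 note: the protocol describes HADH2 (HSD17B10) and not the HSD17B4 of the title; potency is the fitted concentration of half-maximal effect; % is set by controls: 0 for no effect and ±100 for the full control effect; nearly all actives have a fitted effect of over 70% in size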
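Enzyme plus compound, 15 min room temperature; substrate mix added (NAD+ 1 mM, beta-hydroxybutyryl-CoA 90 uM final); plates read kinetically for NADH fluorescence. HADH2 was His-tagged, E. coli-derived, 20 nM.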
Active calls of the source: *; i = inactive; ? = inconclusive; · = no result shown; [ ] = another dose, or the depositor's remark. Hits are enriched below; roughly 13% of the tested compounds scored in any of these assays. Unless noted, calls come from the whole dose curve; as a rule, active = well fitted curve in the direction sought with a large enough effect; inconclusive = small, poorly fitted or top-dose-only effect, or another doubt; inactive = no such curve, though single readings can be large; an effect the other way counts as inactive or inconclusive.

SMILES	A350 fluor	4MU fluor	GBA activity	HADH2 inh	AID923	HSD17B inhib
COCCN(CCOC)c1nc(C)nc2c1nc(-c1ccccc1)n2CCCN1CCCCC1C (centres undefined)	·	·	·	-9%	1%	25µM*
CCN(Cc1cc2cc(C)ccc2[nH]c1=O)C(=O)c1cccc(OC)c1	?	?	>77	-6%	2%	25µM*
COc1ccc(C(C(=O)NC2CCCC2)N(CCN(C)C)C(=O)c2snc(C(N)=O)c2N)cc1 (centres undefined)	1.1e-07M*	1.2e-07M*	>77	3%	2%	?
O=C(c1cc(-c2ccncc2)nc2ccccc12)N1CCN(c2ccc(N3CCOCC3)nn2)CC1	?	?	>77	19%	0%	14%
C=CCn1c(SCC(N)=O)nnc1-c1cccc(Br)c1	i	i	>77	9%	2%	0%
COc1ccc(-c2cc(=O)oc3c(C)c(OCc4nn[nH]n4)ccc23)cc1	?	?	>77	?	2%	9%
O=C(CSc1n[nH]c(-c2ccc(S(=O)(=O)N3CCCCC3)cc2)n1)Nc1nccs1	i	i	·	25µM*	0%	25µM*
CCCCCn1c(=O)[nH]c2cc(C(=O)NCc3ccc4c(c3)OCO4)ccc2c1=O	1.2e-08M*	1.3e-08M*	>77	0%	0%	?
Cc1ccc(NC(=O)c2cc(N3CCOCC3)nc3ccccc23)cc1	1.1e-07M*	8.1e-08M*	·	·	·	·
COC(=O)CSc1nnc(-c2cccs2)n1-c1ccc(Cl)cc1	i	i	·	10%	0%	-5%
Cc1ccc2c(c1)c(C)cc(=O)n2CCC(=O)O	?	i	>77	-4%	2%	?
N[C@H](CO)Cc1cnc[nH]1	·	·	·	·	-1%	-14%
O=C(Nc1cc(N2CCOCC2)ncn1)c1ccccc1	i	i	>77	4%	-1%	3%
C=C(Br)CN(C)CC(=C)Br	i	i	·	17%[11.4 µM]	2%[11.5 µM]	2%[11.4 µM]
CCOc1cc2c(C#N)c(N3CCOCC3)nc(N)c2c(N)n1	8.3e-07M*	5.8e-07M*	>77	-15%	7%	32µM*
Cc1csc2nc(CSc3nc4ccccc4o3)c(Br)n12	1.1e-08M*	1.1e-08M*	>77	-11%	1%	-7%
CC(=O)N(CN1C(=O)c2ccccc2C1=O)c1ccccc1	1.1e-08M*	?	>77	9%	-1%	11%
CC(C)C(c1nnnn1C1CCCC1)N(C)C1CCCCC1 (centres undefined)	i	i	>77	9%	0%	2%
CC(=O)OCC1OC(n2c(Br)nc3c(=O)[nH]c(N)nc32)C(OC(C)=O)C1OC(C)=O (centres undefined)	·	·	·	·	0%	-1%
Cn1c(C(=O)N2CCc3ccccc32)cc2c(=O)n3ccccc3nc21	9.9e-08M*	1.1e-07M*	>77	19%	13%	?
COc1cc(-c2nnc(-c3cccnc3)o2)cc(OC)c1OC	i	i	>77	5%	1%	-9%
CC(C)OP(=O)(c1ccc(N(C)C)cc1)C(O)c1ccncc1 (centres undefined)	?	1.9e-08M*	>77	2%	1%	-8%
COC(=O)[C@H](C)NC(=O)Nc1ccc(C)c(C)c1	4.2e-08M*	3.2e-08M*	>77	4%	-1%	4%
COc1ccc(-c2nnc(-c3cccnc3)o2)cc1OC	·	·	·	-8%	1%	16µM*
CCOC(=O)CSc1ccc2nnc(-c3cccnc3)n2n1	·	·	·	?	-3%	32µM*
CCN(CC)C(=O)CSC1=Nc2ccccc2C2=NC(Cc3c[nH]c4ccccc34)C(=O)N12 (centres undefined)	i	i	>77	-2%	1%	-1%
CCN(CC)C(=O)CSc1nnc(-c2ccccc2)n1-c1ccccc1	5e-08M*	1.4e-07M*	>77	13%	0%	4%
Cc1noc(NS(=O)(=O)c2ccc(NC(=O)CCC3CCCC3)cc2)c1C	i	i	15*	7%	-2%	8%
Cc1ccc(OCCn2c(NC(=O)c3ccco3)nc3ccccc32)cc1	?	?	>77	23%	1%	6.3µM*

From PubChem BioAssay
